Measured values from PubChem BioAssay AID1159580 (chemical genetic matrix, 2015).
Several values for one entry are separate records, joined by “and”; a condition that tells them apart may be missing. Equal entries are not always repeated. Out of some 5,500 compounds screened, about 2,000 (36%) were called active. Not shown: some 18% with an inconclusive outcome. Some of the results follow. Unmarked numbers belong to inactive results. Rule as the data show it: active = normalized growth mostly below about 0.91 (no sharp cut-off); inconclusive = no clear call, values can overlap the other calls; inactive = mostly above about 0.92.

Assay: chemical genetic growth profiling, strain panel (AID 1159580);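 also: tested at 20 µM; growth read once vehicle control cultures reached saturation at 30 °C; 1 = growth at the plate median or of vehicle wells; lower values mean less growth of the strain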
Settings: S. cerevisiae deletion strains, growth OD

Cc1cc(O)c2c(c1)C(=O)c1cccc(O)c1C2=O
normalized growth (locus YAL013W, strain DEP1, hits give low values): 0.971
normalized growth (locus YAL021C, strain ccr4, hits give low values): 0.991
normalized growth (locus YAL026C, strain drs2, hits give low values): 0.974
normalized growth (locus YAL030W, strain snc1, hits give low values): 1
normalized growth (locus YBL061C, strain skt5, hits give low values): 0.999
normalized growth (locus YBR009C, strain hhf1, hits give low values): 0.98
normalized growth (locus YBR021W, strain FUR4, hits give low values): 1.05
normalized growth (locus YBR023C, strain chs3, hits give low values): 1.01
normalized growth (locus YBR171W, strain sec66, hits give low values): 0.996
normalized growth (locus YBR229C, strain ROT2, hits give low values): 0.996
normalized growth (locus YBR231C, strain swc5, hits give low values): 0.967
normalized growth (locus YBR279W, strain paf1, hits give low values): 1
normalized growth (locus YCL011C, strain gbp2, hits give low values): 1
normalized growth (locus YCL016C, strain dcc1, hits give low values): 1
normalized growth (locus YCL029C, strain bik1, hits give low values): 0.992
normalized growth (locus YCL061C, strain MRC1, hits give low values): 1
normalized growth (locus YCL069W, strain vba3, hits give low values): 1
normalized growth (locus YCR088W, strain abp1, hits give low values): 1
normalized growth (locus YDL005C, strain med2, hits give low values): 1.01
normalized growth (locus YDL035C, strain GPR1, hits give low values): 0.975
normalized growth (locus YDL040C, strain nat1, hits give low values): 0.985
normalized growth (locus YDL074C, strain BRE1, hits give low values): 0.935
normalized growth (locus YDL101C, strain DUN1, hits give low values): 0.997
normalized growth (locus YDL185W, strain tfp1, hits give low values): 0.987
normalized growth (locus YDL192W, strain arf1, hits give low values): 0.967
normalized growth (locus YDR001C, strain nth1, hits give low values): 0.998
normalized growth (locus YDR069C, strain doa4, hits give low values): 0.99
normalized growth (locus YDR101C, strain arx1, hits give low values): 0.975
normalized growth (locus YDR137W, strain rgp1, hits give low values): 0.791 (active)
normalized growth (locus YDR159W, strain sac3, hits give low values): 1
normalized growth (locus YDR162C, strain NBP2, hits give low values): 0.969
normalized growth (locus YDR195W, strain ref2): 1.18 [resistant] (active)
normalized growth (locus YDR297W, strain sur2, hits give low values): 0.999
normalized growth (locus YDR318W, strain mcm21, hits give low values): 0.989
normalized growth (locus YDR334W, strain swr1, hits give low values): 0.993
normalized growth (locus YDR335W, strain msn5, hits give low values): 0.989
normalized growth (locus YDR388W, hits give low values): 0.994
normalized growth (locus YDR392W, strain spt3, hits give low values): 0.82
normalized growth (locus YDR502C, strain sam2, hits give low values): 1.01
normalized growth (locus YEL003W, strain gim4, hits give low values): 0.988
normalized growth (locus YEL037C, strain rad23, hits give low values): 0.982
normalized growth (locus YEL061C, strain CIN8 (second series), hits give low values): 0.99
normalized growth (locus YEL061C, strain CIN8, hits give low values): 0.993
normalized growth (locus YER015W, strain faa2, hits give low values): 1.01
normalized growth (locus YER016W, strain bim1, hits give low values): 1
normalized growth (locus YER110C, hits give low values): 1
normalized growth (locus YER111C, strain swi4, hits give low values): 1
normalized growth (locus YER155C, strain BEM2 (second series), hits give low values): 0.985
normalized growth (locus YER155C, strain BEM2, hits give low values): 1.01
normalized growth (locus YER167W, strain BCK2, hits give low values): 0.995
normalized growth (locus YFR010W, strain ubp6, hits give low values): 0.971
normalized growth (locus YGL078C, strain dbp3, hits give low values): 1.02
normalized growth (locus YGL086W, strain mad1, hits give low values): 0.965
normalized growth (locus YGL167C, strain pmr1, hits give low values): 0.987
normalized growth (locus YGL173C, strain kem1, hits give low values): 1
normalized growth (locus YGL227W, strain vid30, hits give low values): 1.01
normalized growth (locus YGL240W, strain doc1, hits give low values): 0.963
normalized growth (locus YGL248W, strain PDE1, hits give low values): 0.981
normalized growth (locus YGL253W, strain hxk2, hits give low values): 0.985
normalized growth (locus YGR078C, strain PAC10, hits give low values): 0.964
normalized growth (locus YGR135W, strain pre9, hits give low values): 1.01
normalized growth (locus YGR252W, strain gcn5, hits give low values): 1.03
normalized growth (locus YHR013C, strain ard1, hits give low values): 1
normalized growth (locus YHR027C, strain rpn1, hits give low values): 0.998
normalized growth (locus YHR030C, strain SLT2, hits give low values): 0.981 and 1.02
normalized growth (locus YHR079C, strain IRE1 (second series), hits give low values): 0.995
normalized growth (locus YHR079C, strain IRE1, hits give low values): 1.06
normalized growth (locus YHR094C, strain hxt1, hits give low values): 1.01
normalized growth (locus YHR129C, strain ARP1, hits give low values): 1
normalized growth (locus YHR142W, strain chs7, hits give low values): 0.964
normalized growth (locus YHR200W, strain rpn10, hits give low values): 0.994
normalized growth (locus YIL066C, strain RNR3, hits give low values): 0.991
normalized growth (locus YIL073C, strain SPO22, hits give low values): 0.935
normalized growth (locus YIL125W, strain kgd1, hits give low values): 1
normalized growth (locus YIR030C, strain dcg1, hits give low values): 1.01
normalized growth (locus YJL092W, strain hpr5, hits give low values): 1.01
normalized growth (locus YJL095W, strain BCK1 (second series), hits give low values): 0.999
normalized growth (locus YJL095W, strain BCK1, hits give low values): 0.914 and 1.05
normalized growth (locus YJL115W, strain asf1, hits give low values): 0.996
normalized growth (locus YJL129C, strain trk1, hits give low values): 1.01
normalized growth (locus YJL134W, strain LCB3, hits give low values): 1
normalized growth (locus YJL154C, strain vps35, hits give low values): 0.997
normalized growth (locus YJL164C, strain tpk1, hits give low values): 0.996
normalized growth (locus YJL166W, strain qcr8, hits give low values): 0.983
normalized growth (locus YJL168C, strain set2, hits give low values): 1
normalized growth (locus YJL187C, strain SWE1 (second series), hits give low values): 0.954
normalized growth (locus YJL187C, strain SWE1, hits give low values): 0.995
normalized growth (locus YJR043C, strain POL32, hits give low values): 0.977
normalized growth (locus YJR066W, strain TOR1, hits give low values): 0.979
normalized growth (locus YKL009W, strain mrt4, hits give low values): 1.02
normalized growth (locus YKL068W, hits give low values): 1.02
normalized growth (locus YKL085W, strain MDH1 (second series), hits give low values): 1.01
normalized growth (locus YKL085W, strain MDH1, hits give low values): 1.01
normalized growth (locus YKL160W, strain elf1, hits give low values): 0.995
normalized growth (locus YKL190W, strain CNB1, hits give low values): 0.991
normalized growth (locus YKR001C, strain vps1, hits give low values): 0.928
normalized growth (locus YKR026C, strain gcn3, hits give low values): 1.02
normalized growth (locus YKR091W, strain srl3, hits give low values): 1
normalized growth (locus YLL001W, strain dnm1, hits give low values): 1.01
normalized growth (locus YLL026W, hits give low values): 1
normalized growth (locus YLL041C, strain sdh2, hits give low values): 1.01
normalized growth (locus YLR027C, strain aat2, hits give low values): 1.01
normalized growth (locus YLR039C, strain RIC1, hits give low values): 0.818
normalized growth (locus YLR058C, strain SHM2, hits give low values): 0.972
normalized growth (locus YLR102C, strain apc9, hits give low values): 1.01
normalized growth (locus YLR113W, strain HOG1, hits give low values): 1.07
normalized growth (locus YLR221C, strain rsa3, hits give low values): 1.01
normalized growth (locus YLR258W, strain gsy2, hits give low values): 0.991
normalized growth (locus YLR262C, strain YPT6 (second series), hits give low values): 0.857 (active)
normalized growth (locus YLR268W, strain sec22, hits give low values): 0.933
normalized growth (locus YLR320W, strain mms22, hits give low values): 0.949
normalized growth (locus YLR330W, strain CHS5, hits give low values): 0.986
normalized growth (locus YLR342W, strain FKS1 (second series), hits give low values): 0.984
normalized growth (locus YLR342W, strain FKS1, hits give low values): 1.01
normalized growth (locus YLR357W, strain rsc2, hits give low values): 1.03
normalized growth (locus YLR370C, strain arc18, hits give low values): 1.02
normalized growth (locus YLR371W, strain rom2, hits give low values): 0.963
normalized growth (locus YLR384C, strain iki3, hits give low values): 0.998
normalized growth (locus YLR418C, strain cdc73, hits give low values): 0.936
normalized growth (locus YML016C, strain PPZ1, hits give low values): 0.997
normalized growth (locus YML032C, strain rad52, hits give low values): 0.935
normalized growth (locus YML120C, strain ndi1, hits give low values): 0.998
normalized growth (locus YML124C, strain tub3, hits give low values): 1.01
normalized growth (locus YMR058W, strain fet3, hits give low values): 0.98
normalized growth (locus YMR078C, strain ctf18, hits give low values): 0.988
normalized growth (locus YMR125W, strain sto1, hits give low values): 1.05
normalized growth (locus YMR129W, hits give low values): 0.999
normalized growth (locus YMR205C, strain PFK2, hits give low values): 1.03
normalized growth (locus YMR223W, strain ubp8, hits give low values): 0.968
normalized growth (locus YMR231W, strain pep5, hits give low values): 0.999
normalized growth (locus YMR263W, strain SAP30, hits give low values): 0.982
normalized growth (locus YMR307W, strain GAS1, hits give low values): 0.883
normalized growth (locus YNL067W, strain RPL9B, hits give low values): 0.99
normalized growth (locus YNL071W, strain lat1, hits give low values): 0.996
normalized growth (locus YNL183C, strain NPR1, hits give low values): 0.974
normalized growth (locus YNL209W, strain ssb2, hits give low values): 0.988
normalized growth (locus YNL233W, strain BNI4, hits give low values): 0.966
normalized growth (locus YNL248C, strain rpa49, hits give low values): 0.948
normalized growth (locus YNL250W, strain rad50, hits give low values): 1.04
normalized growth (locus YNL271C, strain bni1, hits give low values): 1
normalized growth (locus YNL298W, strain CLA4, hits give low values): 1.02
normalized growth (locus YNL307C, strain MCK1, hits give low values): 1.01
normalized growth (locus YNL322C, strain KRE1 (second series), hits give low values): 1.02
normalized growth (locus YNR049C, strain mso1, hits give low values): 1.01
normalized growth (locus YNR052C, strain pop2, hits give low values): 0.961
normalized growth (locus YOL012C, strain htz1): 1.1
normalized growth (locus YOL147C, strain pex11, hits give low values): 0.994
normalized growth (locus YOR001W, strain rrp6, hits give low values): 0.983
normalized growth (locus YOR061W, strain CKA2, hits give low values): 1
normalized growth (locus YOR069W, strain VPS5, hits give low values): 0.999
normalized growth (locus YOR070C, strain gyp1, hits give low values): 1.02
normalized growth (locus YOR080W, strain dia2, hits give low values): 0.996
normalized growth (locus YOR083W, strain WHI5, hits give low values): 0.999
normalized growth (locus YOR106W, strain vam3, hits give low values): 0.965
normalized growth (locus YOR136W, strain idh2, hits give low values): 1.01
normalized growth (locus YOR144C, strain elg1, hits give low values): 0.998
normalized growth (locus YOR184W, strain ser1, hits give low values): 0.946
normalized growth (locus YOR231W, strain MKK1, hits give low values): 1.09
normalized growth (locus YOR265W, strain rbl2, hits give low values): 0.996
normalized growth (locus YOR270C, strain vph1, hits give low values): 0.772 (active)
normalized growth (locus YOR290C, strain snf2, hits give low values): 0.967
normalized growth (locus YOR316C, strain cot1, hits give low values): 1.02
normalized growth (locus YPL051W, strain arl3, hits give low values): 0.891 (active)
normalized growth (locus YPL078C, strain atp4, hits give low values): 0.96
normalized growth (locus YPL106C, strain sse1, hits give low values): 0.974
normalized growth (locus YPL240C, strain hsp82, hits give low values): 1
normalized growth (locus YPL256C, strain CLN2, hits give low values): 1.09
normalized growth (locus YPR119W, strain clb2, hits give low values): 1
normalized growth (locus YPR141C, strain kar3, hits give low values): 1.03
normalized growth (locus YPR163C, strain tif3, hits give low values): 1
normalized growth (locus YPR167C, strain met16, hits give low values): 0.998
normalized growth (strain wtn01, hits give low values): 0.97
